# CHT PAM: human CHT allosteric activation; Q9GZV3; CHT-expressing cells, membrane potential dye, choline EC20; hits give high values; LV-AA mutant CHT in HEK293 cells; B-score at 10 µM; 310,000 compounds, 0.49% hits; AID 488977;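 active means initial fluorescence not abnormally high and integrated response B-score, plate-corrected, over 3 SD above library mean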
# Target sequence (Q9GZV3 whole entry, looked up): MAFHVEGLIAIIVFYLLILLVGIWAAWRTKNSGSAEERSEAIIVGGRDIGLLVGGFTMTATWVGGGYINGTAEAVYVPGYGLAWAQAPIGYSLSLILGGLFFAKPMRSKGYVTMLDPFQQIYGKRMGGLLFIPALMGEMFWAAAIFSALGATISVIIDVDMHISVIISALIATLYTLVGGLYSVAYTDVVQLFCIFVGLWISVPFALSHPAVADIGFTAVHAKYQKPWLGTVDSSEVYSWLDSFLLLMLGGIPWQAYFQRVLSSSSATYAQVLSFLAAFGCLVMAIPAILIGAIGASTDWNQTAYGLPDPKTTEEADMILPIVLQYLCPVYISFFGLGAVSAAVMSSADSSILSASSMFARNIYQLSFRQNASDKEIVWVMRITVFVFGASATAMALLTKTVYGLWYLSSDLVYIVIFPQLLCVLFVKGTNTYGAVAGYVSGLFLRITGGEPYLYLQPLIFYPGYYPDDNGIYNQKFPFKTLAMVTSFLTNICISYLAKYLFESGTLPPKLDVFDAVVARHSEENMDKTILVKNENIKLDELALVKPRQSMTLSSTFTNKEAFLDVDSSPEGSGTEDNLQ
# NLRP3 yeast inh: NALP3 inhibition in yeast. Yeast reconstituted NLRP3/ASC/caspase-1, beta-gal luminescence, 24 h. inhibition, % at 10 µM. 330,000 compounds, 0.39% hits. AID 2825;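 active means inhibition of 50% or more; inactive means inhibition below 50%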
# SUMO Mot1 rescue: inhibitors of SUMOylation pathway: yeast Mot1-301 growth rescue; S. cerevisiae Mot1-301 growth rescue, ATP luminescence, 38.5C; percent above DMSO median, 100 means doubled; growth rescue, % at 18.8 µM; 320,000 compounds, 1% hits; AID 2716;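 active means every valid replicate shows activation above 250% relative to neutral control wells; inactive means the rest, any valid replicate at or below 250%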
# NALP1 yeast inh: NALP1 inhibition | S. cerevisiae NALP1/ASC/caspase-1 growth, X-gal OD620, 72 h | inhibition, % at 10 µM | 280,000 compounds, 0.61% hits | AID 2071; in the data active means inhibition mostly above about 24%, no sharp cut-off; inactive means mostly below about 32%
# CHT block: inhibitors of human choline transporter CHT | Q9GZV3 | CHT-expressing cells, membrane potential dye, choline response; hits give low values | B-score at 10 µM | 310,000 compounds, 0.86% hits;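 active means B-score over 3 SD under the library average, and starting fluorescence ratio not unusually high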;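 further: choline stimulus applied at its EC90 after an EC20 pre-addition; B-score computed on integrated fluorescence ratio after choline addition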
# A1 inh: inhibitors of the anti-apoptotic protein A1, read as caspase activation; 330,000 compounds, 0.066% hits; caspase activation, % (test concentration not listed); MEF A1-2A-BIM cells, Caspase-Glo 3/7 luminescence, 3 h; percent of clofoctol response, vehicle zero; AID 2462;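 active means over half of replicate activation scores above 10%, or exactly half above 10 with the replicate mean above 10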
# Hits are given with their value; 0 = inactive; - = not tested or not shown. Rows were chosen to be rich in hits. Some 3% of all compounds tested hit in one or more screens of this group.
SMILES,CHT PAM,NLRP3 yeast inh,SUMO Mot1 rescue,NALP1 yeast inh,CHT block,A1 inh
COc1ccc(C(=O)c2cc([N+](=O)[O-])ccc2N2CCOCC2)cc1,10,-,0,0,0,0
CCSc1nc(N)c2c3c(sc2n1)CN(C)CC3,6.3,0,0,0,0,0
O=C(COC(=O)Cc1c(F)cccc1Cl)NC1CCS(=O)(=O)C1 (centres undefined),0,0,0,-,0,0
Cc1ccc(NC(=O)CN(C)C(=O)COC(=O)CCS(=O)(=O)c2ccc(C)cc2)cc1,0,0,0,0,0,0
N#C/C(C(N)=O)=C1/SC=C(c2ccccc2)N1c1ccccc1,0,0,0,37,0,0
CN(C)c1ccc(C(=O)Nc2ccc(S(=O)(=O)NC3=NCCCCC3)cc2)cc1,0,0,0,0,0,0
O=C(c1ccc2c3n(nc2c1)-c1ccccc1CO3)N1CCCCC1,0,0,0,0,-5.3,0
O=C1C=CCC(/C=C/c2ccccc2)O1 (centres undefined),0,0,0,47,0,0
O=C(O)C1=C[C@H](c2ccc(C(F)(F)F)cc2)C[C@H](OCc2ccc(CO)cc2)O1,0,0,0,22.0,0,0
Cn1c(O)c(N=NC(=O)c2ccco2)c2ccccc21,0,0,0,36,0,0
CCOC(=O)C1CCCCN1C(=O)CCn1nnnc1CN1CCOCC1 (centres undefined),0,0,0,0,0,0
CC1=CC(=O)C=C(C)C1=NOS(=O)(=O)c1ccccc1,-,-,-,104,-,-
COc1ccccc1NC(=O)NC1(C(=O)N2CCC(C)CC2)CCCCC1,0,0,0,0,0,0
CCCOC(=O)c1ccc(NC(=O)Oc2ccccc2)cc1,0,0,0,22,0,0
COc1ccc(CCNC(=O)CN(Cc2ccc(Cl)cc2)S(C)(=O)=O)cc1OC,0,0,0,28,0,0
Nc1nonc1C(=O)N/N=C/c1ccc(-c2ccc(Cl)c(C(=O)O)c2)o1,0,0,0,0,0,0
Cc1ccc(C(=O)COC(=O)c2ccc3c(c2)C(=O)N(c2cccc4ncccc24)C3=O)cc1,0,0,0,0,0,6.4
Cc1cc(C)c2c(n1)nn1c(N3CCN(c4ccccc4)CC3)cc(C)nc21,0,0,0,0,0,0
N#C/C(=C\c1c(N2CCCCCC2)nc2ccccn2c1=O)C(=O)NC1CCS(=O)(=O)C1 (centres undefined),0,0,-,0,0,0
CCCc1nc(SCC(=O)N2CCCCCC2)c2c(=O)n(C)c(=O)n(C)c2n1,0,-,0,0,0,0
COc1ccc(Br)cc1C(=O)Nc1cccc(-c2nnc(-c3ccco3)o2)c1,0,0,330.6,-,0,0
CC(=O)c1cccc(NC(=O)C(C)OC(=O)Cc2c[nH]c3ccccc23)c1 (centres undefined),0,0,0,-,0,0
CC(C)(C)c1ccc2c(c1)OC(C(=O)N/N=C\c1ccc[nH]1)CO2 (centres undefined),0,0,0,0,0,24.2
O=C(O)c1[nH]c2ccccc2c1CC(=O)N1CCN(c2ccccc2)CC1,0,0,0,0,0,0
CSc1nc(N)c2c3c(sc2n1)CN(C)CC3,7.7,0,0,0,0,0
SMILES,CHT PAM,NLRP3 yeast inh,SUMO Mot1 rescue,NALP1 yeast inh,CHT block,A1 inh
CC(C)(C)NC(=O)CN(C(=O)CNS(=O)(=O)c1ccc(Cl)cc1)c1ccc2c(c1)OCCO2,0,0,0,0,0,0
CCN(Cc1ccccc1)C(=O)C1CCN(C/C(C)=C/c2ccccc2)CC1,0,0,0,0,0,0
Fc1c(F)c(-n2nnc3ccccc32)c(F)c(F)c1Cl,0,0,0,0,0,0
O=C(NCC1CCCO1)c1sc(=S)n2c1[nH]c(=O)c1ccc(C(=O)N3CCCCC3)cc12 (centres undefined),0,0,0,0,0,0
COc1ccc(C(=O)OCC(=O)c2ccc3c(c2)NC(=O)CO3)cc1S(=O)(=O)N1CCOCC1,-,0,0,-,-,0
CCC(C(=O)Nc1ccccn1)c1ccccc1 (centres undefined),0,0,0,-,0,0
COC(=O)c1ccc(CN(C)S(=O)(=O)c2cccs2)cc1,0,0,0,0,0,0
O=C1C(Cl)=C(Nc2ccccc2)C(=O)c2ccccc21,0,-,0,0,0,0
CCNc1nnc(SCC(=O)N2c3ccccc3NC(=O)CC2C)s1 (centres undefined),-,0,0,-,-,0
COc1cc(S(=O)(=O)N2CCC(C(N)=O)CC2)c(C)cc1C,0,0,0,0,0,0
Cc1ccccc1C(=O)Nc1ccccc1,0,0,0,31.4,0,0
